In PubChem BioAssay (NCI):
This is part of a sample that, as a whole, favours compounds with a hit. Of some 83,000 tested, about 20% had one in any assay.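 How to read the values: 0–100, growth inhibition (40 = 60% inhibited); 0, no net growth; -100 to 0, cell death (-40 = 40% of starting cells died; -100 = all dead).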 A number with no mark means an inactive call. Active and inactive are the calls of the source. How the source made its calls: active means growth percent below 10; inactive means the rest.

Tested on: PC-3 prostate
Assay: NCI-60 one-dose screen, 48 h (100 = growth as untreated, 0 = no growth, -100 = all killed)
Settings: 10 µM unless noted

First: O=C1Nc2ccccc2/C1=C/c1cccn1CCCCn1c2ccccc2c(=O)c2ccccc21
Second: O=C(CSc1oc(-c2ccccc2)nc1S(=O)(=O)c1ccccc1)Nc1ccc(F)cc1
The growth of the first is higher: 55.1% for the first, 52.7% for the second.

First: O=C1/C(=C/c2ccccc2Br)COc2ccc(O)cc21
Second: Cc1ccc2c(c1)=C/C(=C\c1cc(-c3ccccc3)oc1O)C(=O)N=2
The growth of the first is lower: 60.7% for the first, 96.3% for the second.

Going from `Cc1cc(=O)oc2cc(OCc3nn4c(Nc5nc6ccccc6s5)c(-c5ccccc5)nc4s3)ccc12` to `CSc1nnc(-c2cc3c([nH]c4ccccc43)c(-c3cccc(O)c3)n2)n1-c1ccccc1`, the growth falls from 87% to 29.9%.

First: COC(=O)c1c(C)c2n(c1C)C(=O)C(c1ccccc1)=C2
Second: COC(=O)c1cc(N=C2NC(=O)/C(=C/C=C/c3ccccc3)S2)ccc1O
The growth of the first is higher: 84.4% for the first, 30% for the second.

First: C#CCOC(=O)/C=C/c1cn(-c2ccccc2)nc1-c1ccc(OC)cc1
Second: O=C(O)c1ccc(-n2cc(/C=N/Nc3ccccc3)c(-c3ccc(F)cc3F)n2)cc1
The growth of the first is higher: 83.4% for the first, 51.9% for the second.

First: Cc1ccc2c(Cn3cc(CSc4nc5ccccc5o4)nn3)cc(=O)oc2c1
Second: Cc1ccc(NC(=O)Cn2cc(CN3CCN(c4ccnc5cc(Cl)ccc45)CC3)nn2)cc1
The growth of the first is higher: 104% for the first, 63.1% for the second.

First: O=C(CSc1nnc(-c2cnccn2)n1-c1ccccc1)c1ccc(Cl)cc1
Second: O=C(Nc1nc(-c2ccc(Cl)cc2)nc2c1sc(=S)n2-c1ccccc1)C(F)(F)F
The growth of the first is higher: 87.8% for the first, 38.6% for the second.

Going from `NS(=O)(=O)c1ccccc1NC(=O)Nc1nc2ccccc2s1` to `O=C(/C=C/c1ccccc1)Nc1ncc(Cc2ccccc2Cl)s1`, the growth falls from 97.8% to 25.8%.

First: CCOC(=O)C1=C(N)Oc2c(sc3c(F)cccc23)C1c1ccc(O)cc1 (configuration not stated)
Second: CCn1cc(C(=O)NNC(=S)Nc2ccc(C)cc2)c(=O)c2ccc(C)nc21
The growth of the first is lower: 26% for the first, 90.2% for the second.

Compared with `COc1ccc(/C=C/C(=O)c2ccc(Nc3ccnc4cc(Cl)ccc34)cc2)cc1`, `O=C(/C=C/c1cccc(Cl)c1)c1ccc(Nc2nc(Nc3ccc(F)cc3)nc(Nc3ccc(Cl)cc3)n2)cc1` is higher in growth: 75% for the first, 98.8% for the second.

Going from `Cc1cc(S(=O)(=O)/N=C(\N)n2nc(C)c(C)c2C)c(SCc2ccccc2)cc1Cl` to `c1ccc(Cn2cc3c(c2)-c2oncc2CC3)cc1`, the growth falls from 40.2% to 31.9%.

First: COc1ccc(/C=C(\C#N)n2nnc3cc(Cl)ccc32)cc1
Second: Nc1ncc(-c2ccc3ncnc(Nc4cccc(Cl)c4)c3c2)cn1
The growth of the first is lower: 18.8% for the first, 36.1% for the second.

First: NC(=O)c1cccc(-n2ccc3cc(NC(=O)c4ccc(N5CCOCC5)c(C(F)(F)F)c4)ccc32)n1
Second: Nc1ncnc2c1c(-c1cccc(Cl)c1)nn2CC(=O)N1CCOCC1
The growth of the first is lower: 34.5% for the first, 96.6% for the second.

Compared with `CC(C)(Sc1cc(C(C)(C)C)c(OC(=O)CCCC(=O)O)c(C(C)(C)C)c1)Sc1cc(C(C)(C)C)c(OC(=O)CCCC(=O)O)c(C(C)(C)C)c1`, `O=C(Nc1cccc(Cl)c1)Nc1cccc(Cn2c(=O)[nH]c3ccc(Oc4ncccn4)cc3c2=O)c1` is higher in growth: 36.2% for the first, 36.5% for the second.

Going from `CCN(CC)c1ccc(\C=N/N=C(N)/C(N)=N\N=C/c2ccc(N(CC)CC)cc2)cc1` to `COCCn1cc(-c2csc(-c3cn(C)c4ccc(Br)cc34)n2)c2cccnc21`, the growth falls from 97.1% to 38.1%.

Compared with `c1ccc([P+](c2ccccc2)(c2ccccc2)c2ccc3c4ccc([P+](c5ccccc5)(c5ccccc5)c5ccccc5)c5cccc(c6cccc2c63)c54)cc1`, `Cn1cc(-c2csc(-c3c[nH]c4ccc(Br)cc34)n2)c2ccnc(Cl)c21` is higher in growth: 17.7% for the first, 50.2% for the second.

In the case of `O=S(=O)(Nc1ccc(Cl)c(C(F)(F)F)c1)c1ccc(-c2cnc(C3CC3)o2)cc1`, the growth is reported as 4.35% (active).
With `Cc1c2cnccc2c(C)c2c1c1cc(C#N)ccc1n2C` the growth was -17.2% (active).
With `O=C(O)c1cn(C2CC2)c2cc(N3CCN(C(=O)N(c4ccccc4)c4nc(-c5ccccc5)cs4)CC3)c(F)cc2c1=O` the growth was 8.6% (active).
For `Cc1cccc(/C=C/c2c(C(=O)/C=C/c3ccccc3)c(C)nc3ccccc23)c1`, the growth was 8.27% (active).
In the case of `C#CCOc1ccc2ncnc(Nc3ccc(NC(=O)C=C)cc3)c2c1`, the growth is reported as 3.24% (active).
